Assay results from the supplement of paper PMC10503962.

What follows are compounds tested on Trichuris muris adult worms (assay: mean motility score (Paragon pixel variance) of adult worms (arbitrary units); higher = more motile worms, i.e. less anthelmintic effect; extreme values may be limits of the assay). Settings: 100 µM; 24 h.
Procedure, shortened: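 Motility score was obtained through Paragon pixel-variance analysis and averaged across replicate wells. To generate it, single adult Trichuris muris worms taken from infected NOD SCID mice were kept for 24 h at 37°C and 5% CO2 in 96-well plates, each well holding 100 μL RPMI-1640 plus antibiotics and drug at 100 μM (1% v/v DMSO). The plates were then recorded on an automated phenotyping platform (200 frames, 100 ms apart).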
With `COC(=O)C1=C(C)NC(C)=C(C(=O)OCCN(C)Cc2ccccc2)C1c1cccc([N+](=O)[O-])c1` (stereo not drawn) [nicardipine] the mean motility score was 0. With `Nc1ccccc1NC(=O)c1ccc(CNC(=O)OCc2cccnc2)cc1` [entinostat] the mean motility score was 2720. `CCOc1cc(CC(=O)N[C@@H](CC(C)C)c2ccccc2N2CCCCC2)ccc1C(=O)O` [repaglinide] showed a mean motility score of 268. Work on `CCN1CC(CCN2CCOCC2)C(c2ccccc2)(c2ccccc2)C1=O.Cl` (stereo not drawn) [doxapram hydrochloride] yielded a mean motility score of 1820. `CCC[C@H](N[C@@H](C)C(=O)N1[C@H](C(=O)O)C[C@@H]2CCCC[C@@H]21)C(=O)OCC` [perindopril] gave a mean motility score of 3860. Work on `CC(=O)OCC(=O)[C@@]1(O)CC[C@H]2[C@@H]3CCC4=CC(=O)CC[C@]4(C)[C@H]3[C@@H](O)C[C@@]21C` [hydrocortisone acetate] yielded a mean motility score of 3080. With `O=C(CCCN1CCC(O)(c2ccc(Cl)cc2)CC1)c1ccc(F)cc1` [haloperidol] the mean motility score was 2820. `CCCCOc1cc(C(=O)NCCN(CC)CC)c2ccccc2n1` [dibucaine] showed a mean motility score of 2070. `COc1cc2nccc(Oc3ccc(NC(=O)C4(C(=O)Nc5ccc(F)cc5)CC4)cc3)c2cc1OC` [cabozantinib] gave a mean motility score of 3950. Work on `C/C(=C\C(=O)OCCCCCCCCC(=O)O)C[C@@H]1OC[C@H](C[C@@H]2O[C@H]2[C@@H](C)[C@H](C)O)[C@@H](O)[C@H]1O` [mupirocin] yielded a mean motility score of 2520. Compound `O=c1ccc2ccccc2o1` [coumarin] has a mean motility score of 3690. For `C[C@@H]1CN(c2c(F)c(N)c3c(=O)c(C(=O)O)cn(C4CC4)c3c2F)C[C@H](C)N1` [sparfloxacin], the mean motility score was 3980. `CC(O)(P(=O)(O)O)P(=O)(O)O` [etidronic acid] was tested, and the mean motility score was 3300. In the case of `O=C(O)Cc1ccc(-c2ccccc2)cc1` [felbinac], the mean motility score is reported as 3440. In the case of `CC(=O)Oc1cc(C(C)C)c(OCCN(C)C)cc1C.Cl` [moxisylyte hydrochloride], the mean motility score is reported as 1780. `OCCO` [ethylene glycol] gave a mean motility score of 3150. For `CCCCC/C=C\C/C=C\C/C=C\CCCCC(=O)O` [gamolenic acid], the mean motility score was 2970. With `C[C@@H](c1ncncc1F)[C@](O)(Cn1cncn1)c1ccc(F)cc1F` [voriconazole] the mean motility score was 4350. Work on `CC1(C)[C@@H](O[C@H]2O[C@H](C(=O)O)[C@@H](O)[C@H](O)[C@H]2O[C@@H]2O[C@H](C(=O)O)[C@@H](O)[C@H](O)[C@H]2O)CC[C@]2(C)[C@H]3C(=O)C=C4[C@@H]5C[C@@](C)(C(=O)O)CC[C@]5(C)CC[C@@]4(C)[C@]3(C)CC[C@@H]12` [glycyrrhizin] yielded a mean motility score of 1890. For `CCN(CC)CCOc1ccc2nc(N(C)C)sc2c1.Cl.Cl` [diamthazole dihydrochloride], the mean motility score was 4190. In the case of `CC(c1cc2ccccc2s1)N(O)C(N)=O` (stereo not drawn) [zileuton], the mean motility score is reported as 3310. For `COc1ccc2cc(CCC(C)=O)ccc2c1` [nabumetone], the mean motility score was 2720. Work on `CCCCNc1ccc(C(=O)OCCN(C)C)cc1` [tetracaine] yielded a mean motility score of 4810. Work on `C[C@](N)(Cc1ccc(O)c(O)c1)C(=O)O` [methyldopa] yielded a mean motility score of 4060. Compound `Cc1oncc1C(=O)Nc1ccc(C(F)(F)F)cc1` [leflunomide] has a mean motility score of 2250. Compound `CC(=O)O[C@H]1C(=O)[C@@]2(C)[C@H]([C@H](OC(=O)c3ccccc3)[C@]3(O)C[C@H](OC(=O)[C@H](O)[C@@H](NC(=O)c4ccccc4)c4ccccc4)C(C)=C1C3(C)C)[C@]1(OC(C)=O)CO[C@@H]1C[C@@H]2O` [paclitaxel] has a mean motility score of 1480. Compound `NCC[C@H](O)C(=O)N[C@@H]1C[C@H](N)[C@@H](O[C@H]2O[C@H](CN)[C@@H](O)[C@H](O)[C@H]2O)[C@H](O)[C@H]1O[C@H]1O[C@H](CO)[C@@H](O)[C@H](N)[C@H]1O.O=S(=O)(O)O` [amikacin sulfate] has a mean motility score of 3880. `NS(=O)(=O)c1cc2c(cc1C(F)(F)F)NCNS2(=O)=O` [hydroflumethiazide] gave a mean motility score of 1060. For `O=P(O)(O)C(O)(Cn1ccnc1)P(=O)(O)O` [zoledronic acid], the mean motility score was 1210. `C[C@H]1O[C@@H](O[C@H]2[C@@H](O)C[C@H](O[C@H]3[C@@H](O)C[C@H](O[C@H]4CC[C@@]5(C)[C@H](CC[C@@H]6[C@@H]5CC[C@]5(C)[C@@H](C7=CC(=O)OC7)CC[C@]65O)C4)O[C@@H]3C)O[C@@H]2C)C[C@H](O)[C@@H]1O` [digitoxin] gave a mean motility score of 3060. `CN1CCCN=C1COC(=O)C(O)(c1ccccc1)C1CCCCC1.Cl` (stereo not drawn) [oxyphencyclimine hydrochloride] was tested, and the mean motility score was 3070. In the case of `CCC(NC(C)C)C(O)c1ccc(O)c2nc(O)ccc12.Cl` (stereo not drawn) [procaterol hydrochloride], the mean motility score is reported as 2060. Work on `C=C[C@H]1CN2CC[C@H]1C[C@@H]2[C@@H](O)c1ccnc2ccc(OC)cc12` [quinidine] yielded a mean motility score of 1610. For `Nc1ccc(S(=O)(=O)Nc2ccnn2-c2ccccc2)cc1` [sulfaphenazole], the mean motility score was 3280. Compound `CC(C)O` [isopropyl alcohol] has a mean motility score of 2760. In the case of `C=C(c1ccc(C(=O)O)cc1)c1cc2c(cc1C)C(C)(C)CCC2(C)C` [bexarotene], the mean motility score is reported as 750. With `Cc1ccc(C(=O)Nc2ccc(CN3CCN(C)CC3)c(C(F)(F)F)c2)cc1C#Cc1cnc2cccnn12` [ponatinib] the mean motility score was 1760. `CC(C)N=c1cc2n(-c3ccc(Cl)cc3)c3ccccc3nc-2cc1Nc1ccc(Cl)cc1` [clofazimine] gave a mean motility score of 3290.
